# Measurements reported in the supplement of paper PMC12067093, “Discovery and optimisation of a covalent ligand for TRIM25 and its application to targeted protein ubiquitination” (Chemical Science, 2025).
# The full data set covers some 21,000 targets. This sample favours those with the largest changes.
# Compound: CC1Cc2ccccc2N1C(=O)C1CCCN(C1)C(=O)CCl (mixture of isomers) [TRIM25 ligand 11 (diastereomer mixture)]
# Assay: probe-labelled cysteine peptide fold change vs DMSO (competition) (log2 fold change); higher = less target engagement (more negative = stronger competition)
# Conditions: THP-1, incubation time: 4 h
# 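Further: competitive chemoproteomic profiling in live THP-1 cells with an iodoacetamide desthiobiotin (IA-DTB) probe, comparing probe-labelled peptide intensities in compound-treated cells against DMSO-treated controls.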
# Chain of UniProt Q15437 (Q15437 whole entry, looked up): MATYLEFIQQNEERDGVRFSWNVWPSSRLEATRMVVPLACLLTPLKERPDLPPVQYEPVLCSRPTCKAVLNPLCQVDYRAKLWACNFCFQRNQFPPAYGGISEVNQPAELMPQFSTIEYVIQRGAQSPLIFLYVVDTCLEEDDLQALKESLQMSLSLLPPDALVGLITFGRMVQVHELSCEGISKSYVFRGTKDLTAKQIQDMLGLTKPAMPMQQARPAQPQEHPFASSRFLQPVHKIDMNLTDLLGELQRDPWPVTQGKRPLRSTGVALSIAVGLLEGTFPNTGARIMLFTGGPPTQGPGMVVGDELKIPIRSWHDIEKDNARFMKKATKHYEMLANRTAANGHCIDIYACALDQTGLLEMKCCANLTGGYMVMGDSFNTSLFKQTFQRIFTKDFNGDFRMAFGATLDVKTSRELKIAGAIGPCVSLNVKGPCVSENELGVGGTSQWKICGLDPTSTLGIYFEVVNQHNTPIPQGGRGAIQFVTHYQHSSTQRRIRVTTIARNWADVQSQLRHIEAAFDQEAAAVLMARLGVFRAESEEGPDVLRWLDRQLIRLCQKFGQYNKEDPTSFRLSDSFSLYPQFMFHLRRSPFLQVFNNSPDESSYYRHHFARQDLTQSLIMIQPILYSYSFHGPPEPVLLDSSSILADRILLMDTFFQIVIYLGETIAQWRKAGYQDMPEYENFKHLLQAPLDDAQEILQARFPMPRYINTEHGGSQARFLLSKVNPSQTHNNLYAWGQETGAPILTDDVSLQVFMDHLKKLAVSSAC
# Chain of UniProt P03973 (P03973 whole entry): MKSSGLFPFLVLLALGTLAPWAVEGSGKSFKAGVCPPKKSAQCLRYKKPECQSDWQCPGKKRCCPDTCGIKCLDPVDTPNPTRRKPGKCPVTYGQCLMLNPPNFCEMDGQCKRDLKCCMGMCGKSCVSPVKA
# Chain of UniProt Q92766 (Q92766 whole entry, looked up): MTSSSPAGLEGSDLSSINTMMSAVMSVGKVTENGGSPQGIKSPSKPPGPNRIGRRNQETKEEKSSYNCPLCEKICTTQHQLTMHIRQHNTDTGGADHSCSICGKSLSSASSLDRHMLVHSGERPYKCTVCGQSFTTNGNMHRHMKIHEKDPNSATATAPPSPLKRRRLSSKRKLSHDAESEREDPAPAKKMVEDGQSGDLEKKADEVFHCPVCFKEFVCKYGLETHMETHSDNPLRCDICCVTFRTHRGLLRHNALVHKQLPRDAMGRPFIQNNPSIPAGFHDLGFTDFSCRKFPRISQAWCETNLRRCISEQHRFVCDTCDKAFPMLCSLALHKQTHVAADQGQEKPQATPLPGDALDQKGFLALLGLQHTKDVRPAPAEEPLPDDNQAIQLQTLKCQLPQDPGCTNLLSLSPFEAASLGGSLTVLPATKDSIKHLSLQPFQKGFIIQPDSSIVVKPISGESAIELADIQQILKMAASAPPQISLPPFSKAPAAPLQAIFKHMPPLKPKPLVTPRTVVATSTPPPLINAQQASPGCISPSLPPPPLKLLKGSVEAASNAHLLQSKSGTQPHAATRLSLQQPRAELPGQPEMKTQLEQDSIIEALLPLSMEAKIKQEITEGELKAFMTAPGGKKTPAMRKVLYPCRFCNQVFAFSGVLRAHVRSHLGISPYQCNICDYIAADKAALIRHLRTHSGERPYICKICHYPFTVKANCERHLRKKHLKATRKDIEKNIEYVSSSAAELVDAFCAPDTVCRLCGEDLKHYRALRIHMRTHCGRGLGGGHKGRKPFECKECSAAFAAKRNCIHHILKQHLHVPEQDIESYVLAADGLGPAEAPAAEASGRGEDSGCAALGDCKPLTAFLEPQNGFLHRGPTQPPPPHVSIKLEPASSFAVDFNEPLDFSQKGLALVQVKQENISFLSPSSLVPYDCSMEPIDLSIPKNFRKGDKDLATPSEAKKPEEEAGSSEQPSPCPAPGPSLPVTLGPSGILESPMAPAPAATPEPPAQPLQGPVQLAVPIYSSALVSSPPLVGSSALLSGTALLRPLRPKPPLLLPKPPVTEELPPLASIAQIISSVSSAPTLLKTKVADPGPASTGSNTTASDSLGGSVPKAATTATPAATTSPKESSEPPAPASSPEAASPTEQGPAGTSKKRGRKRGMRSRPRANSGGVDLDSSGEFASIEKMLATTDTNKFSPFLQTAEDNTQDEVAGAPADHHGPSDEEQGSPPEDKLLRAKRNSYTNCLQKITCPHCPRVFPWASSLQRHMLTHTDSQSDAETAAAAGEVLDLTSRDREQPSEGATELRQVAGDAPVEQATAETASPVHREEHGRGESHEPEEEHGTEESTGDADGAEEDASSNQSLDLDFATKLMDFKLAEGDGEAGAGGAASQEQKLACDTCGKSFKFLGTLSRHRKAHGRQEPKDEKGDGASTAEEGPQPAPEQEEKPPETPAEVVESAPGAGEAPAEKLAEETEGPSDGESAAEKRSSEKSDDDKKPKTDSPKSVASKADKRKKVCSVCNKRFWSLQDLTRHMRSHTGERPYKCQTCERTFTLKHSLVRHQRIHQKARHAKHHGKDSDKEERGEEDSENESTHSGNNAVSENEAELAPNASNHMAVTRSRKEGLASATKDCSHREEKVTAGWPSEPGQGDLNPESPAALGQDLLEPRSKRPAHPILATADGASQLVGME
# Chain of UniProt Q8N697 (Q8N697 whole entry): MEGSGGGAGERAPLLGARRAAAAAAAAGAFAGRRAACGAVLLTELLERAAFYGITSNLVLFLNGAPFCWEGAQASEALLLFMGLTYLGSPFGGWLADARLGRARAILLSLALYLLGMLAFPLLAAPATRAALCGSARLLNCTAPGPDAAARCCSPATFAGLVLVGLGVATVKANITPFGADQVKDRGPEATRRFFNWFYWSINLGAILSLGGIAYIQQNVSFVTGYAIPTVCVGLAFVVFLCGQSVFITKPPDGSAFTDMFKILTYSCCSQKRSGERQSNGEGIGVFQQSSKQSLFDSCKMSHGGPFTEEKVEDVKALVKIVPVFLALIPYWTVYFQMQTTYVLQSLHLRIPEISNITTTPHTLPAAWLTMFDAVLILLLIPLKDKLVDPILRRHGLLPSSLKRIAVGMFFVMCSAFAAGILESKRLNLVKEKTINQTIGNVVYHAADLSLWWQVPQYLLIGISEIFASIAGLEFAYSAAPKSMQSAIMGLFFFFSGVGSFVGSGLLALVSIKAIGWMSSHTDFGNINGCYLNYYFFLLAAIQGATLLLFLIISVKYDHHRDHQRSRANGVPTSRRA
# Chain of UniProt O75563 (O75563 whole entry, looked up): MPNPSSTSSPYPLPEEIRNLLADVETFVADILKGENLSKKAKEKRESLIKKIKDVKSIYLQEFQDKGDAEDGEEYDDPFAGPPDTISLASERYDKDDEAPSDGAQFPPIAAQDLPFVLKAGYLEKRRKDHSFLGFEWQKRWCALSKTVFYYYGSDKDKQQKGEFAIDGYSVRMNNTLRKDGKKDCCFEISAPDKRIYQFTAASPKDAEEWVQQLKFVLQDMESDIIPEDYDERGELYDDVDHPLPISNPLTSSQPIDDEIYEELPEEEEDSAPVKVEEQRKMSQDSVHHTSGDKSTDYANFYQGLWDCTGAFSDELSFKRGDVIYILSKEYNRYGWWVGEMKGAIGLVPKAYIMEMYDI
# Chain of UniProt Q8NC51 (Q8NC51 whole entry, looked up): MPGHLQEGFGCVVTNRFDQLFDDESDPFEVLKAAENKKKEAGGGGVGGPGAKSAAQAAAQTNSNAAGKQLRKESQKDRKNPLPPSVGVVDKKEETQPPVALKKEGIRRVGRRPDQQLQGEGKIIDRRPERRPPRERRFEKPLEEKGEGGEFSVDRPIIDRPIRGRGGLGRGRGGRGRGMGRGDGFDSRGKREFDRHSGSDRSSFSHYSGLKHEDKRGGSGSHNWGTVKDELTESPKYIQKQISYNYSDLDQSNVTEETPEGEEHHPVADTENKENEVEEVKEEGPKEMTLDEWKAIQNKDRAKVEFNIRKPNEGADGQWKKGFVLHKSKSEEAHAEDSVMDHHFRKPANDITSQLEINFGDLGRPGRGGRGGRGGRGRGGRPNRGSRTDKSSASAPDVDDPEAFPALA
# Chain of UniProt O60504 (O60504 whole entry, looked up): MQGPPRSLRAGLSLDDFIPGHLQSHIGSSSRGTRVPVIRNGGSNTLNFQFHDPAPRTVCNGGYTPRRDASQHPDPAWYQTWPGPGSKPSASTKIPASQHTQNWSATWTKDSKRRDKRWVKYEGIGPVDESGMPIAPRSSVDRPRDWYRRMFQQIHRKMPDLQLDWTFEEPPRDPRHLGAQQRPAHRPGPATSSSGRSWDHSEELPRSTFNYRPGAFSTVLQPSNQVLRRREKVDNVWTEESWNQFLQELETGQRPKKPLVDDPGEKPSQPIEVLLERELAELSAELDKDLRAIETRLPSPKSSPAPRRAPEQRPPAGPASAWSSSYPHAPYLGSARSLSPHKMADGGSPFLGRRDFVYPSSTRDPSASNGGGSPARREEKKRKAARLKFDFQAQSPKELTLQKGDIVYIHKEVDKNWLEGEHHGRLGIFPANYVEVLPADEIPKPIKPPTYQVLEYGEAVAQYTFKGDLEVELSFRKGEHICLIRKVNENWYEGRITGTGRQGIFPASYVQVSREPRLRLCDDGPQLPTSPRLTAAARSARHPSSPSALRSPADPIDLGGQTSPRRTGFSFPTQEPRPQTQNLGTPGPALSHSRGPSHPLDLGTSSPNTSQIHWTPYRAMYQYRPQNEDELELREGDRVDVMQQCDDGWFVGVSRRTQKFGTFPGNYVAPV
# Chain of UniProt P60903 (P60903 whole entry): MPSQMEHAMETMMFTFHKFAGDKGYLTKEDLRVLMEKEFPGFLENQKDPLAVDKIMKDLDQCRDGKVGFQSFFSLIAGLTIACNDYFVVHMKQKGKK
# Chain of UniProt Q9NXA8 (Q9NXA8 whole entry, looked up): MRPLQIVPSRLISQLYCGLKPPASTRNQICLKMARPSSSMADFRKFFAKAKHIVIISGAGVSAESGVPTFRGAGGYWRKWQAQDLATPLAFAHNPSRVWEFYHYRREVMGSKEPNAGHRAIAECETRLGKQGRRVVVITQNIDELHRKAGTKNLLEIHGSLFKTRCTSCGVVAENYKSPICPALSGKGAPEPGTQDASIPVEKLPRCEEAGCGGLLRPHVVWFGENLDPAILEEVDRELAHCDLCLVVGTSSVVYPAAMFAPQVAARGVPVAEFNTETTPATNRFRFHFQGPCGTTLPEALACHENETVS
Target,probe-labelled cysteine peptide fold change (10 µM),probe-labelled cysteine peptide fold change (50 µM)
SAMD9_Q5K651_975+979_TEVIECGNYCGVR (UniProt Q5K651),0.388,0.22
SNX5_Q9Y5X3_250_NVADDYIHTAACLHSLALEEPTVIKK (UniProt Q9Y5X3),-0.0814,-0.118
SMPD4_Q9NXE4_221_TSDCAYFILVDR (UniProt Q9NXE4),0.14,0.266
SMAD4_Q13485_127_CDSVCVNPYHYER (UniProt Q13485),0.000739,0.0905
SH3GLB1_Q9Y371_304_ECSGSR (UniProt Q9Y371),-0.137,0.575
SPATA5_Q8NB90_459_HPSIIFIDELDALCPK (UniProt Q8NB90),-0.0102,-0.321
SEC23B_Q15437_40_MVVPLACLLTPLK (UniProt Q15437),-0.0615,-0.0659
SIRT6_Q8N6T7_141_LAELHGNMFVEECAK (UniProt Q8N6T7),0.087,0.00561
SCAF11_Q99590_566_VYQPVSCPLSDLSENVESVVNEEK (UniProt Q99590),-0.0494,-0.138
SORBS3_O60504_482_GEHICLIR (UniProt O60504),0.12,0.166
SIRT5_Q9NXA8_293+303_FHFQGPCGTTLPEALACHENETVS (UniProt Q9NXA8),0.203,-0.0498
RPS2_P15880_222_KLLMMAGIDDCYTSAR (UniProt P15880),-0.59,-0.607
SLC7A7_Q9UM01_349_EGHLPDAICMIHVER (UniProt Q9UM01),0.0357,0.0274
SMCHD1_A6NHR9_474_RPIFECFWNGR (UniProt A6NHR9),-0.00857,0.0994
RTN3_O95197-3_46_SCSSSCAVHDLIFWR (UniProt O95197),-0.00795,-0.919
RRP8_O43159_451_AQLSGLQLQPCLYK (UniProt O43159),0.0693,-0.167
RUVBL1_Q9Y265_94_VPFCPMVGSEVYSTEIK (UniProt Q9Y265),0.0537,-0.0791
SLC15A4_Q8N697_269_ILTYSCCSQK (UniProt Q8N697),-0.00859,-0.114
SNUPN_O95149_356_GSSHSPDHPGCLMEN (UniProt O95149),0.0268,-0.656
SNUPN_O95149_199_GHPFYDCQTDFR (UniProt O95149),0.47,0.00215
SBF1_O95248_987_SCTFQLLK (UniProt O95248),-0.0361,0.064

Target,probe-labelled cysteine peptide fold change (10 µM),probe-labelled cysteine peptide fold change (50 µM)
SKAP2_O75563_186_DCCFEISAPDK (UniProt O75563),0.239,0.128
SNRNP200_O75643_576_RLATYGITVAELTGDHQLCK (UniProt O75643),-0.0593,0.102
RSPRY1_Q96DX4_190_LTEILNLNGEVACQDSSHPAK (UniProt Q96DX4),-0.258,-0.129
SIL1_Q9H173_408_VLQTLGVLLTTCR (UniProt Q9H173),0.0793,0.848
RTRAF_Q9Y224_19_LTALDYHNPAGFNCK (UniProt Q9Y224),0.414,0.404
SEC63_Q9UGP8_490_EQSICAAEEQPAEDGQGETNK (UniProt Q9UGP8),0.0683,-0.228
SASS6_Q6UVJ0_94_FIDLLQQCTQEHAK (UniProt Q6UVJ0),0.0471,0.0533
RPS28_P62857_27_TGSQGQCTQVRVEFMDDTSR (UniProt P62857),-0.718,-0.281
SEC24C_P53992_493_RVDAYDRPELSLGSYEFLATVDYCK (UniProt P53992),-0.123,0.0859
SND1_Q7KZF4_96_EVCFTIENK (UniProt Q7KZF4),0.00729,0.0683
SMARCB1_Q12824_167_TFPLCFDDHDPAVIHENASQPEVLVPIRLDMEIDGQKLR (UniProt Q12824),-0.0714,0.0299
SETDB1_Q15047_582_LFYLPHVCSYTCLSR (UniProt Q15047),-0.142,-0.048
SMARCC1_Q92922_761_VDPTYGLESSCIAGTGPDEPEKLEGAEEEK (UniProt Q92922),-0.397,-0.234
SCAF11_Q99590_752_QMNENSVTHCSENNMPSSDLADEK (UniProt Q99590),0.00365,-0.727
SLC4A1AP_Q9BWU0_399_EGEELEYEFDEQGHSTWLCR (UniProt Q9BWU0),-0.0527,0.0332
SCP2_P22307_115_QLIQGGVAECVLALGFEK (UniProt P22307),-2.21,-2.14
RPP40_O75818_235_DLQCPVLQSSELEGTPEVSCR (UniProt O75818),0.892,0.729
SFMBT2_Q5VUG0_796_CPPTKPEGTEDTKQEEEERLVLESNPLEWTVTDVVR (UniProt Q5VUG0),-0.043,-0.0391
RPS17_P08708_35_RVCEEIAIIPSKK (UniProt P08708),-0.177,0.0725
SEPHS2_Q99611_377_FGLLQGTSAETSGGLLICLPR (UniProt Q99611),0.196,-0.657
SNTB1_Q13884_515_DGEIQLDLHSCPKPIVFIIHSFLSAK (UniProt Q13884),-0.207,0.302

Target,probe-labelled cysteine peptide fold change (10 µM),probe-labelled cysteine peptide fold change (50 µM)
SEC62_Q99442_55_AVDCLLDSK (UniProt Q99442),-0.122,-0.249
RRP12_Q5JTH9_102_SSGTFLSGLSDCTNVTFSK (UniProt Q5JTH9),0.0888,0.0733
SPECC1_Q5M775_633_EICDHQAEQLSR (UniProt Q5M775),-0.00943,-0.0553
SESN1_Q9Y6P5_286_QLQECRDEEEASQEEMASR (UniProt Q9Y6P5),-0.00479,-0.0495
SPAG1_Q07617_825_EACAHLLAITAPK (UniProt Q07617),-0.0823,-0.0988
SACS_Q9NZJ4_3694_QCDVLQLLWTSCPILPEK (UniProt Q9NZJ4),-0.00918,-0.0315
S100A10_P60903_62_DLDQCR (UniProt P60903),-0.0944,-0.0317
SNTB1_Q13884_515_DGEIQLDLHSCPK (UniProt Q13884),0.144,0.6
SMARCC2_Q8TAQ2_80_CFLDFK (UniProt Q8TAQ2),-0.00468,0.128
SLC25A16_P16260_246_THVNLLCGGVAGAIAQTISYPFDVTR (UniProt P16260),0.365,0.384
SP110_Q9HB58_327_DDSTCNSTVETR (UniProt Q9HB58),0.0292,-0.106
SMU1_Q2TAY7_219_SHVECAR (UniProt Q2TAY7),0.194,0.11
SLPI_P03973_51+57_YKKPECQSDWQCPGK (UniProt P03973),-0.301,-0.883
SETDB1_Q15047_385_RCEWIYR (UniProt Q15047),0.156,0.176
RREB1_Q92766_291_DAMGRPFIQNNPSIPAGFHDLGFTDFSCR (UniProt Q92766),-0.104,-0.0626
SMARCD2_Q92925_298_CTLLLMLDHQPPQYK (UniProt Q92925),-0.0298,-0.00447
SLX4_Q8IY92_786_FGVSELVHLCEQVPIATDSEGKPWEEK (UniProt Q8IY92),0.00222,0.116
SRBD1_Q8N5C6_912_SIVCLEDLQIGTVLTGK (UniProt Q8N5C6),0.0769,-0.14
SMYD3_Q9H7B4_263_DQYCFECDCFR (UniProt Q9H7B4),-0.0567,0.116
SERPINF2_P08697_152_LCQDLGPGAFR (UniProt P08697),0.591,0.7
SCAPER_Q9BY12_336_DSLHSCDHPLAEK (UniProt Q9BY12),-0.0351,-0.308

Target,probe-labelled cysteine peptide fold change (10 µM),probe-labelled cysteine peptide fold change (50 µM)
SATB2_Q9UPW6_159_IQLQSCSK (UniProt Q9UPW6),0.071,-0.00125
SRD5A3_Q9H8P0_238_AGVVIHCNHR (UniProt Q9H8P0),0.00183,-0.036
SEPT9_Q9UHD8_531_WGTIEVENTTHCEFAYLR (UniProt Q9UHD8),0.0123,-0.0856
SIPA1_Q96FS4_467_AHTPCTPHTTYR (UniProt Q96FS4),0.187,0.0943
SNRPC_P09234_25_KTHCSGR (UniProt P09234),-0.332,-0.766
RRP12_Q5JTH9_673_GCQAEADRAEVSR (UniProt Q5JTH9),0.0652,-0.00566
SETDB1_Q15047_781_RLEECLPTGVYECNKR (UniProt Q15047),-0.124,-0.00361
SNRNP40_Q96DI7_72_CSSLQAPIMLLSGHEGEVYCCK (UniProt Q96DI7),0.165,0.0428
SAR1A_Q9NR31_178_ELNARPMEVFMCSVLKR (UniProt Q9NR31),-0.614,-0.486
SMAD4_Q13485_391_GVQLECK (UniProt Q13485),0.0468,0.21
SF1_Q15637_282+292_CGGAGHIASDCK (UniProt Q15637),-0.0927,-0.0122
SERBP1_Q8NC51_11_PGHLQEGFGCVVTNRFDQLFDDESDPFEVLK (UniProt Q8NC51),-0.323,-0.648
SAFB2_Q14151_224_ILDILGETCK<|>SAFB_Q15424_225_ILDILGETCK (UniProt Q15424+Q14151),-0.021,-0.165
SCAF11_Q99590_553_TDVCTVHLPNDFPTCLTSESK (UniProt Q99590),0.0519,-0.221
SHMT1_P34896_335_VYQHQVVANCR (UniProt P34896),0.0178,0.112
SETDB1_Q15047_1207_QFYDGEESCYIIDAK (UniProt Q15047),-0.0777,-0.0706
SAE1_Q9UBE0_303_YCFSEMAPVCAVVGGILAQEIVK (UniProt Q9UBE0),-0.0632,-0.0869
RPS5_P46782_155_VNQAIWLLCTGAR (UniProt P46782),0.00589,0.118
RUBCNL_Q9H714_641_QCFQSSECPR (UniProt Q9H714),0.144,0.15
SBF1_O95248_839_VCTESGVTSDHLK (UniProt O95248),0.116,0.0908
